These results are taken from PubChem BioAssay (NCATS).

The nature of assay [1]: Quantitative High-Throughput drug screen in 47 multiple myeloma cell lines against the NCATS MIPE library collection: OPM1_PLB cell viability assay (AID 1918989). Also: nearly all actives have a fitted effect of over 40% in size. The essentials:
(§1)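 500 cells/well; MIPE 4.0 drugs pin-transferred; 48 h, 37C, 5% CO2. CellTiter-Glo, 5 min RT, luminescence. Controls: DMSO 100%, media 0%.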

Assay [2] can be described thus: Quantitative High-Throughput drug screen in 47 multiple myeloma cell lines against the NCATS MIPE library collection: SKMM1_PLB cell viability assay (AID 1919863). Also: nearly all actives have a fitted effect of over 35% in size. As to conditions: SKMM1 myeloma viability, CellTiter-Glo ATP, 48 h; viability: hits give low values. The method, boiled down: as §1
A general note: ATP-based viability assays read luminescence as a measure of living cells.

Assay [3] can be described thus: Quantitative High-Throughput drug screen in 47 multiple myeloma cell lines against the NCATS MIPE library collection: U266_ATCC cell viability assay (AID 1919864). Also: nearly all actives have a fitted effect of over 35% in size.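 As to viability (% of DMSO control): 0% = media-only wells without cells and 100% = DMSO-only wells.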 The method, boiled down:
as §1

Assay [4] can be described thus: Quantitative High-Throughput drug screen in 47 multiple myeloma cell lines against the NCATS MIPE library collection: XG6_PLB cell viability assay (AID 1919865). Also: nearly all actives have a fitted effect of over 40% in size. The method, boiled down:
as §1

The nature of assay [5]: Quantitative High-Throughput drug screen in 47 multiple myeloma cell lines against the NCATS MIPE library collection: XG1_PLB cell viability assay (AID 1919866). Also: nearly all actives have a fitted effect of over 35% in size. The method, boiled down:
as §1

Assay [6] is described as follows: Quantitative High-Throughput drug screen in 47 multiple myeloma cell lines against the NCATS MIPE library collection: VP6_DJ cell viability assay (AID 1919867). Also: nearly all actives have a fitted effect of over 40% in size. The essentials: as §1
The nature of assay [7]: Quantitative High-Throughput drug screen in 47 multiple myeloma cell lines against the NCATS MIPE library collection: UTMC2_PLB cell viability assay (AID 1919868). Also: nearly all actives have a fitted effect of over 55% in size.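 As to viability (% of DMSO control): 100% = DMSO-only wells and 0% = media-only wells without cells.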 As to conditions: CellTiter-Glo ATP luminescence, 48 h; viability (% of DMSO control): at 45.8 µM (top of the series). The essentials: as §1
Assay [8] can be described thus: Quantitative High-Throughput drug screen in 47 multiple myeloma cell lines against the NCATS MIPE library collection: PE2_PLB cell viability assay (AID 1919869). Also: nearly all actives have a fitted effect of over 35% in size. The essentials: as §1
Assay [9] is described as follows: Quantitative High-Throughput drug screen in 47 multiple myeloma cell lines against the NCATS MIPE library collection: OCIMY5_PLB cell viability assay (AID 1918988). Also: nearly all actives have a fitted effect of over 65% in size. The essentials: as §1

Records with an inconclusive call do not appear. Values without a mark were called inactive. Calls of active or inactive are those of the source. Calls follow the shape of the dose curve; as a rule, active = well fitted cell-killing curve with a large enough effect; inconclusive = small, poorly fitted or top-dose-only effect, or effect the other way; inactive = no such curve, though single readings can be large or run the other way.
Potency is read from the fitted curve at half-maximal effect.

Consider `O=C(O)c1ccc(-c2cc3cccnc3c(-c3ccc4nonc4c3)n2)cc1`, for which the Potency in [1], in assay [2], in [3], in assay [4], in assay [5] and in assay [6] was 20.9 µM (active) each time.

For the compound `Clc1ccc(-c2nc3sccn3c2C=NOCc2ccc(Cl)c(Cl)c2)cc1`, the Potency result in [1], in assay [6], in assay [7] and in assay [8] was “inactive” each time. The viability (in general, a read-out of living cells in per cent, often relative to untreated cells) in assay [2] is 102%.

`CC(=O)O[C@]1(C(C)=O)CC[C@@H]2[C@@H]3C[C@H](C)C4=CC(=O)CC[C@]4(C)[C@H]3CC[C@@]21C`: the Potency in assay [9] was 16.6 µM (active); in assay [3] it was 20.9 µM (active); in [4], 23.5 µM (active); in [6], 14.8 µM (active). Also, the Potency entry in assay [7] is “inactive”.

`O=c1c(-c2ccc(O)cc2)coc2cc(O[C@@H]3O[C@H](CO)[C@H](O)[C@H](O)[C@H]3O)ccc12`: the Potency result in [1], in [5] and in [8] was “inactive” throughout. For the same compound, the viability in assay [2] is 171%.

For the compound `C[C@H](NC(=O)C(=O)Nc1ccccc1C(C)(C)C)C(=O)N[C@@H](CC(=O)O)C(=O)COc1c(F)c(F)cc(F)c1F`, the Potency entry in [1], in assay [5], in assay [6] and in assay [8] was “inactive” in each case. Moreover, the Potency in assay [2] was 16.6 µM (active).

As to `CN(C)Cc1ccc(-c2nc3cccc4c3n2CCNC4=O)cc1`, the Potency in assay [9] is 20.9 µM (active); in [4], 16.6 µM (active); in assay [5], 20.9 µM (active); in [6] it was 14.8 µM (active); in assay [8], 20.9 µM (active).

Turning to `CN1C[C@H]2c3ccccc3Oc3ccc(Cl)cc3[C@@H]2C1`, the Potency in assay [9] was 13.2 µM (active); in assay [6], 4.18 µM (active). Further, the Potency entry in [3], in assay [4] and in [5] was “inactive” in each case.

As for `CC(=O)Oc1cc2c(s1)CCN(C(C(=O)C1CC1)c1ccccc1F)C2` (stereo unspecified), the Potency in [9] is 0.833 µM (active); in [4], 2.64 µM (active); in assay [6], 1.32 µM (active); in assay [7], 2.96 µM (active).

On to `COC1CCC(N(C(=O)C2CCC(C)CC2)c2cc(C3=CCCCC3)sc2C(=O)O)CC1` (stereo unspecified), for which the Potency is 11.8 µM (active) in [9], 20.9 µM (active) in assay [5], 14.8 µM (active) in assay [6] and 23.5 µM (active) in assay [8]. For the same compound, in assay [3], the Potency result is “inactive”. Also, in assay [7], the viability (% of DMSO control) was 89.9% (active).

`Cc1ccc([C@@H]2O[C@H](CO)[C@@H](O)[C@H](O)[C@@H]2O)cc1Cc1ccc(-c2ccc(F)cc2)s1`: the Potency in [1] was 20.9 µM (active); in assay [8], 18.7 µM (active). For the same compound, in assay [2], the viability is 118%. Moreover, the Potency result in assay [7] is “inactive”.

For the compound `C[C@]12CCC3c4ccc(O)cc4CCC3C1CCC2=O` (stereo partly specified), the Potency in assay [9] was 0.0019 µM (active). Further, the Potency result in assay [4], in assay [5] and in assay [8] was “inactive” throughout.

As for `Cn1cc(C=C2C(=O)Nc3cccnc32)c2ccccc21`, the values for the Potency in [1] and in assay [6] were 18.7 µM (active) and 10.5 µM (active), respectively. Besides, in assay [2], the viability was 130%. In assay [5], the Potency result was “inactive”.

In the case of `CC(C)(Cc1ccc2ccccc2c1)NC[C@@H](O)COc1cccc(Cl)c1C#N`, the Potency in [1] is 6.62 µM (active). Further, the viability in assay [2] was 126%. Besides, the Potency entry in assay [3], in assay [5], in assay [7] and in assay [8] was “inactive” throughout.

As to `C[C@H]1[C@H](NC(=O)C(=NOC(C)(C)C(=O)O)c2csc(N)n2)C(=O)N1S(=O)(=O)O`, the Potency entry in [1], in assay [7] and in assay [8] was “inactive” throughout. In addition, the viability in assay [2] was 114%. In assay [3], the Potency was 14.8 µM (active).

As to `O=C(Nc1c(Cl)cncc1Cl)c1ccc(OC(F)F)c(OCC2CC2)c1`, the Potency result in [1] and in assay [3] was “inactive” each time. The viability in assay [2] was 111%. In assay [5], the Potency was 18.7 µM (active).

For `OC[C@H]1O[C@@H](n2cnc3c2NC=NC[C@@H]3O)C[C@H]1O`, the Potency result in assay [1] and in assay [7] was “inactive” in each case. Further, the viability in assay [2] is 110%. Moreover, the Potency in [6] was 14.8 µM (active); in assay [8], 11.8 µM (active).

As for `NC(=O)c1cnc(-c2ccc(C3(N)CCC3)cc2)c(-c2ccccc2)c1`, the Potency is 0.187 µM (active) in assay [9], 16.6 µM (active) in [4], 13.2 µM (active) in assay [6] and 5.9 µM (active) in assay [8]. Moreover, the Potency result in [5] is “inactive”.

As to `CC(C(=O)O)c1ccc(-c2ccccc2)c(F)c1` (stereo unspecified), the Potency result in [1] is “inactive”. In addition, the viability in [2] is 102%. The Potency was 20.9 µM (active) in assay [4], 9.35 µM (active) in assay [5] and 13.2 µM (active) in [6].

As to `C[C@H](NC(=O)c1sccc1OCc1ccc(Cl)cc1)c1ccccc1`, the Potency in [9] was 16.6 µM (active); in [2], 18.7 µM (active); in [8], 18.7 µM (active).

`OC[C@H]1O[C@@H](Oc2cc(O)cc(C=Cc3ccc(O)cc3)c2)[C@H](O)[C@@H](O)[C@H]1O`: in [9], the Potency is 9.35 µM (active). Besides, the Potency entry in assay [7] and in assay [8] was “inactive” in each case.

Consider `CN(C)CCC=C1c2ccccc2COc2ccc(CC(=O)O)cc21`, for which the Potency entry in [1] and in assay [8] was “inactive” in each case. In addition, in assay [2], the viability is 114%. Moreover, the Potency in [5] was 20.9 µM (active).

With `CCn1cc(C(=O)O)c(=O)c2ccc(C)nc21`, the Potency entry in assay [1], in assay [4], in assay [5] and in assay [8] was “inactive” throughout. The viability in assay [2] is 130%.

Consider `CC1(C)O[C@H]2C[C@@H]3[C@H]4CCC5=CC(=O)C=C[C@]5(C)[C@@]4(F)[C@@H](O)C[C@]3(C)[C@]2(C(=O)CO)O1`, for which the Potency entry in [1], in assay [3], in [5], in [7] and in [8] was “inactive” each time. Moreover, the viability in assay [2] is 108%.

`CCCCCNC(=O)N1CCC(CN(Cc2ccc(Cl)cc2)Cc2ccc([N+](=O)[O-])s2)C1` (stereo unspecified): the Potency is 23.5 µM (active) in [9], 18.7 µM (active) in assay [2] and 23.5 µM (active) in assay [8].

For the compound `O=C(CCN1CCN(C(=O)OCc2cc(Cl)cc(Cl)c2)CC1)c1ccc2[nH]c(=O)oc2c1`, the Potency result in assay [1], in assay [4], in [6] and in assay [8] was “inactive” each time. For the same compound, the viability in assay [2] was 136%.

For `CC#CCn1c(N2CCC[C@@H](N)C2)nc2c1c(=O)n(Cc1nc(C)c3ccccc3n1)c(=O)n2C`, in assay [9], the Potency is 26.4 µM (active). In addition, the Potency result in [4] is “inactive”.

`O=c1cc(-c2ccccc2)oc2cc(O)cc(O)c12`: the Potency entry in assay [1] and in [3] was “inactive” each time. Moreover, the viability in assay [2] is 139%.

For the compound `O=C(NCc1ccccc1)c1csc(Nc2ccncn2)n1`, the Potency in assay [1] is 13.2 µM (active); in assay [2], 18.7 µM (active); in assay [3], 18.7 µM (active); in [4], 18.7 µM (active); in [5] it was 16.6 µM (active); in assay [6] it was 16.6 µM (active). For the same compound, the Potency in assay [7] was 16.6 µM (active); in [8] it was 13.2 µM (active).

Regarding `NC1CCC(Nc2nc(Nc3ccc(C(=O)N4CCCCC4)cc3)c3ncn(-c4cccc(F)c4)c3n2)CC1` (stereo unspecified), the Potency entry in assay [1], in assay [3], in assay [4], in assay [5] and in assay [8] was “inactive” in each case. For the same compound, the viability in assay [2] is 125%.

As for `N#C[C@H]1C[C@H]2C[C@@H]2N1C(=O)[C@@H](N)C12CC3CC(CC(O)(C3)C1)C2`, the Potency entry in assay [1], in assay [3] and in [5] was “inactive” in each case. Besides, the viability in [2] is 119%. Also, the Potency in [8] was 0.0026 µM (active).

`CO[C@H]1C[C@@H]2CC[C@@H](C)[C@@](O)(O2)C(=O)C(=O)N2CCCC[C@@H]2C(=O)O[C@H]([C@H](C)C[C@@H]2CC[C@H](OCCO)[C@H](OC)C2)CC(=O)[C@H](C)C=C(C)[C@@H](O)[C@@H](OC)C(=O)[C@H](C)C[C@H](C)C=CC=CC=C1C`: the Potency in assay [1] was 1.05 µM (active); in assay [7], 0.235 µM (active); in assay [8], 1.48 µM (active). Also, in assay [2], the viability was 66.8%.

Consider `C=CCc1ccc(O)c(-c2ccc(O)c(CC=C)c2)c1`, for which the Potency was 18.7 µM (active) in [9]; 16.6 µM (active) in [3]; 18.7 µM (active) in assay [5]; 20.9 µM (active) in assay [6]; 18.7 µM (active) in assay [8].

With `O=c1cc(-c2ccccc2)oc2cc(O)c(O)c(O)c12`, the Potency in assay [1] was 11.8 µM (active); in assay [2] it was 18.7 µM (active).

Turning to `CCC(=O)O[C@]1(C(=O)CO)CC[C@H]2[C@@H]3CCC4=CC(=O)CC[C@]4(C)[C@@H]3CC[C@@]21C`, the Potency entry in assay [1], in assay [7] and in [8] was “inactive” each time. Further, in assay [2], the viability is 108%. Also, in assay [6], the Potency is 10.5 µM (active).
